The list is not random: actives were taken first. Their share in the collection is about 13%.
Marburg entry inh: inhibitors of Marburg virus binding or cell entry; 300,000 compounds, 1.8% hits; Marburg virus pseudotyped entry inhibition, cell reporter; Potency, µM (doses to about 37.8 µM), most hits filed as inhibitors; calls by dose curve; tested in HEK293 cells
LASV entry inh: Lassa virus entry inhibition. Lassa virus pseudotype entry inhibition, cell reporter. Potency, µM (doses to about 37.9 µM), usual class: inhibitors. 300,000 compounds, 1.2% hits; calls by dose curve; tested in HEK293 cells; note: nearly all actives have a fitted effect of over 50% in size
Cycloheximide cs: counter-screen for Shiga toxin inhibitors: cycloheximide protein synthesis inhibition. cell reporter, cycloheximide protein synthesis inhibition counterscreen. AID 2314. max response, %. 300,000 compounds, 12% hits; in the data active = max response mostly above about 13%, no sharp cut-off; inactive = mostly below about 14%; note: read at 38.3 µM for the half of the compounds with a filed dose
FMDV inh: blocks foot and mouth disease virus; 410,000 compounds, 1.2% hits; Potency, µM (titrated, usually from 57.9 µM), hits mostly inhibitors; AID 1159524; FMDV antiviral cell-based qHTS; calls by dose curve; tested in HEK293T cells; note: read-out not given here; nearly all actives have a fitted effect of over 45% in size
Shiga inhibitor: blocks Shiga toxin action in Vero cells. inhibition, % at 38.7 µM. 290,000 compounds, 9.2% hits. Vero cells, Shiga toxin protein synthesis inhibition reporter; in the data active = inhibition mostly above about 28%, no sharp cut-off; inactive = mostly below about 43%
HCV inhibitor: HCV inhibition. 340,000 compounds, 3.4% hits. Huh7.5.1 HCVcc-Cre infection, luciferase reporter, 44 h. Potency, µM (series often up to 41.8 µM), usual class: inhibitors; active = well fitted inhibition curve with a large enough effect; inconclusive = small, poorly fitted or top-dose-only effect, or another doubt; inactive = no such curve, though single readings can be large or run the other way
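A cell-based infection assay in which seeded cells (1,000 per well) receive test compound after 4 h, are inoculated with HCVcc-Cre at approximately 0.5 moi, and are incubated 44 h before luminescence detection.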
Numbers stand for hits; . = inactive; ? = inconclusive; / = no result shown; + = active, no number.

SMILES | Marburg entry inh | LASV entry inh | Cycloheximide cs | FMDV inh | Shiga inhibitor | HCV inhibitor
CC(C)(C)SCCNC(=O)Nc1ccccc1 | ? | ? | 21.5 | . | 19.0 | .
COc1cccc(-c2noc(-c3cccnc3)n2)c1 | ? | ? | 33.6 | . | 68.4 | .
CCc1nc2ccccc2c(C(=O)OCC(=O)N(CCOC)c2c(N)n(Cc3ccccc3)c(=O)[nH]c2=O)c1C | ? | . | / | . | / | 14.1µM
CS(=O)(=O)c1ccc2nc(NC(=O)Nc3ccc(Cl)c(Cl)c3)sc2c1 | . | . | . | . | . | .
CCC(=O)NC1=C(Nc2ccc(N)cc2)C(=O)c2ccccc2C1=O | ? | . | 27 | . | 96 | ?
CCOC(=O)Cn1c(=O)n(C2CCCCC2)c2nc(-c3ccc(OC)cc3)nc(C(N)=O)c21 | / | . | / | . | / | /
O=C(COc1cccc2c1CCN(Cc1ccccc1F)C2=O)N1CCOCC1 | / | / | . | / | . | /
CCN(C(=O)COC(=O)c1c(-c2ccccc2)noc1C)C1CCS(=O)(=O)C1 (configuration not stated) | . | . | . | . | . | .
c1ccc(N=NN2CCOCC2)cc1 | / | / | / | . | / | /
Cc1ccc(-c2nc3sc4c(c3c(=O)n2N)CC(C)(C)OC4)cc1 | . | . | . | ? | . | .
Nc1nc(CN2CCN(c3ccccc3)CC2)nc(Nc2ccc(Cl)cc2)n1 | / | / | . | 32µM | . | 13µM
COc1ccc(-c2c(O)c3c(OC)c4c(cc3oc2=O)OC(C)(C)CC4)cc1 | / | / | / | . | / | /
COC(=O)c1ccc(N/C=C/C(=O)c2ccccc2)cc1 | ? | ? | 43 | . | 48 | .
O=C1CCC(=O)N1c1nc2nc(-c3ccccc3)cc(=O)n2[nH]1 | . | . | . | . | . | .
CC(C)Cc1nc(N2CCN(C(=O)Cc3ccccc3)CC2)c(C#N)c2c1COC(C)(C)C2 | / | / | . | / | . | /
O=C(Cn1cnc2c(oc3nc4c(cc32)CCCC4)c1=O)Nc1cccc(Cl)c1 | . | . | . | . | . | 25µM
O=C(CCl)Nc1ccc2c(c1)OCO2 | ? | ? | 33.8 | ? | . | ?
O=C(CN1CCC(n2nnc3cc(F)ccc32)CC1)N1CCCc2ccccc21 | ? | . | . | ? | . | .
COc1cccc(C(=O)/C=C/Nc2ccc(S(=O)(=O)Nc3ncccn3)cc2)c1 | . | . | 43 | . | 103 | .
COc1ccccc1NC(=O)c1ccc(CN2CCOCC2)cc1 | . | . | . | . | . | .
CCCc1c(C(=O)N/N=C/c2ccc(OCc3ccc(F)cc3)cc2)nnn1-c1nonc1N | / | / | / | . | / | /
COc1ccc(OC)c2c(N3CC(C)OC(C)C3)cc(C(F)(F)F)nc12 (configuration not stated) | . | . | 21 | . | 78 | .
O=C(NC(=S)Nc1ccccc1Br)C1CCC1 | . | ? | 43 | . | 50 | ?
Nc1c2c(nc3ccccc13)CCN(Cc1ccccc1)C2 | / | / | 14.6 | . | . | ?
Cc1[nH]c2ccccc2c1/C=C/c1nc2ccccc2c(=O)n1CCO | ? | 11µM | 25 | . | 49 | ?
SMILES | Marburg entry inh | LASV entry inh | Cycloheximide cs | FMDV inh | Shiga inhibitor | HCV inhibitor
Cn1c(=O)c(-c2ccc(F)cc2)nc2cnc(Oc3ccccc3)nc21 | / | / | / | . | / | /
O=C(CC(CC(=O)c1ccc(Cl)cc1)c1ccccc1C(=O)O)c1ccc(Cl)cc1 | / | / | . | . | / | .
O=S(=O)(Nc1ccc(-c2nc3cccnc3s2)cc1)c1cc(F)ccc1F | / | / | 37 | . | 67 | .
O=C(N/N=C/c1ccccn1)c1cc(-c2ccccc2Cl)n[nH]1 | / | / | 35 | . | 95 | .
COC(=O)Nc1ccc(Cc2ccncc2)cc1 | . | . | . | . | . | .
COc1cc(OC)cc(N(C(=O)C2COc3ccccc3O2)C(C(=O)NC2CCCCC2)c2ccc(O)cc2)c1 (configuration not stated) | ? | ? | . | . | . | ?
COc1ccccc1N(C)S(=O)(=O)c1ccc(C(=O)Nc2ccc(N3CCOCC3)cc2)cc1 | ? | ? | . | 40µM | . | 10µM
Cc1cc2c(cc1C)C(c1cccc([N+](=O)[O-])c1)CC(=O)N2 (configuration not stated) | 4.5µM | ? | . | . | . | ?
CC1=NN(c2ccccc2)C(=O)C1N=Nc1ccc(C)cc1 (configuration not stated) | / | / | . | / | . | /
Cc1ccc2nc(C(F)C(F)(F)F)[nH]c2c1 (configuration not stated) | . | . | 22 | . | 44 | .

Screening data as filed in PubChem.
